Screening data from PubChem BioAssay.
Rows were chosen to be rich in hits. Some 5.4% of all compounds tested hit in one or more screens of this group.
CSC inhib: blocks cancer stem cells | cancer stem cell-like cells viability, luminescence | inhibition, % at 7.5 µM | 300,000 compounds, 1.1% hits | AID 2717; in the data active = inhibition above about 75%; tested in HMLE shEcad cells
ALR inh: blocks human ALR sulfhydryl oxidase activity; P55789; purified ALR, DTT oxidation, H2O2 HRP-luminol luminescence; inhibition, % (test concentration not listed); 290,000 compounds, 3.8% hits; AID 485317;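 active = mean replicate inhibition above about 79%, with every replicate also reaching it, limit read from the data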
Target sequence (P55789 whole entry, looked up): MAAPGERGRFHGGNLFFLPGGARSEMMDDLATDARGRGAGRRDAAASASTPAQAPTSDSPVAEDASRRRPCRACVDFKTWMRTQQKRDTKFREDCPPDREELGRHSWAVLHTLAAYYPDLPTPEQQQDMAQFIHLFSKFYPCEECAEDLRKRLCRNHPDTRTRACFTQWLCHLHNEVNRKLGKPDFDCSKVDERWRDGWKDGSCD
Calb FLC: affects C. albicans growth with fluconazole. C. albicans CaCi-2 (fluconazole-resistant clinical isolate) + fluconazole, Alamar Blue growth, 48 h. growth inhibition, % (no concentration beside the values). 300,000 compounds, 0.57% hits. AID 1979;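 active = growth inhibition above about 58% in most replicates, limit read from the data, passing the limit was not always enough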;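 note: all wells also contain fluconazole at 8 µg/ml as a sub-toxic cotreatment; 0% = median of DMSO wells and 100% = median of geldanamycin control wells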
PP5 primary: inhibitors of human protein phosphatase 5 (PP5); P53041; purified PP5c, OMFP substrate fluorescence; inhibition, % at 6.7 µM; 320,000 compounds, 0.18% hits;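 active = inhibition above the campaign's mean inhibition across all tested compounds plus 3 SD, cut at about 9.5% in these data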;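 note: 0% = DMSO only and 100% = 100 µM cantharidin control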
PP1 inh: blocks human PP1-alpha phosphatase, a PP5 counter-screen | P62136 | purified PP1alpha, OMFP fluorescence | inhibition, % at 6.7 µM | 320,000 compounds, 0.9% hits | AID 2235;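 active = inhibition above the mean inhibition of all tested compounds plus 3 SD, computed separately for each screening campaign, cut at about 15% in these data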
Target sequence (P62136 whole entry, looked up): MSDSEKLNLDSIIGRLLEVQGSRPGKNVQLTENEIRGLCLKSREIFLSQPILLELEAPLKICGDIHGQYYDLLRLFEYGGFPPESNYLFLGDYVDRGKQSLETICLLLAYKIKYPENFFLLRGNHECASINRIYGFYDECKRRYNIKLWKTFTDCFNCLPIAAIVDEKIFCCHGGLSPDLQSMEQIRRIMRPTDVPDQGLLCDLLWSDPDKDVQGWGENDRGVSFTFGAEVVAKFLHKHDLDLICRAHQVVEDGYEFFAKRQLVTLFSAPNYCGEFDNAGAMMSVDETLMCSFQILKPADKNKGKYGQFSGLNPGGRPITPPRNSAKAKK
Active calls of the source: *.

Screening COC(=O)c1ccc(/C=C/c2ccc3cccc(OC)c3n2)cc1 returned CSC inhib 3, ALR inh -19, Calb FLC -9, PP5 primary 3 and PP1 inh 2.
CC(C)CC1(C)NC(=O)N(CC(=O)Nc2ccc(F)c(F)c2F)C1=O (centres undefined) was read as CSC inhib 3.
`Cc1sc2nc(CSc3nc4ccccc4s3)[nH]c(=O)c2c1C` gave CSC inhib 1, ALR inh 99*, Calb FLC 7, PP5 primary -2 and PP1 inh 4.
For CCc1nn(CC(=O)Nc2ccc(Br)c(C)c2)c(=N)s1 the results were CSC inhib -3, ALR inh 99*, Calb FLC 36, PP5 primary 2 and PP1 inh 0.
`O=C(Nc1ccccc1O)c1cccc(S(=O)(=O)Nc2ccccc2O)c1` gave CSC inhib 13, ALR inh 99*, Calb FLC 4, PP5 primary 5 and PP1 inh 4.
For O=C(c1ccc2c(c1)OCO2)N1CCN=C1SCc1cccnc1 the results were CSC inhib 2, ALR inh 98*, Calb FLC 2, PP5 primary 3 and PP1 inh -2.
For Fc1cccc2sc(Nc3nnc(-c4ccccc4)o3)nc12 the results were CSC inhib 63, ALR inh inconclusive, Calb FLC -1, PP5 primary -3 and PP1 inh -3.
`O=C(N/N=C/c1ccco1)c1cc(-c2ccncc2)nc2ccccc12` gave Calb FLC -10.
Screening O=C(OCCN1CCOCC1)c1cccc(F)c1 returned CSC inhib -6, ALR inh -2, Calb FLC 5, PP5 primary 4 and PP1 inh 1.
`Brc1ccc(CSc2nnc(Cc3c[nH]c4ccccc34)o2)cc1` gave CSC inhib 22, ALR inh -9, Calb FLC 26, PP5 primary 3 and PP1 inh 3.
Screening Cc1nc2c(-c3ccc(F)cc3)c(C)nn2c(C)c1CCC(=O)Nc1ccc(F)cc1F returned CSC inhib 8, Calb FLC -3, PP5 primary 3 and PP1 inh -3.
CC(C)CCNC(=O)C1CC(c2ccc(C(F)(F)F)cc2)=NO1 (centres undefined) was read as CSC inhib 9, ALR inh 10, Calb FLC 6, PP5 primary 2 and PP1 inh 1.
`COc1cc(C=C(c2nc3ccccc3s2)c2nc3ccccc3s2)ccc1O` gave CSC inhib 94*, ALR inh 12, Calb FLC -5, PP5 primary 4 and PP1 inh 0.
COC/C=C/C1=CC2=CC(=O)C(C)(OC(=O)c3cnc4ccccc4n3)C(=O)C2=CN1c1ccccc1 (centres undefined) was read as CSC inhib 10, ALR inh -28, Calb FLC -4, PP5 primary 2 and PP1 inh 13.
For O=C(COC(=O)c1ccccc1Br)Nc1cccnc1Cl the results were CSC inhib -12 and ALR inh -8.
`CCCCNC1CCS(=O)(=O)C1` (centres undefined) gave CSC inhib -1, ALR inh -2, Calb FLC -2, PP5 primary 0 and PP1 inh -1.
For COc1ccc(-c2c3c(=O)n(C)c(=O)n(C)c3cn2-c2ccccc2)cc1 the results were CSC inhib -13, ALR inh 1, Calb FLC -3, PP5 primary 3 and PP1 inh -1.
CC(c1ccccc1)N1C(=O)/C(=C/c2ccncc2)SC1=S (centres undefined) was read as CSC inhib 85*, ALR inh 4, Calb FLC 5, PP5 primary 4 and PP1 inh 17*.
O=C(O)c1ccccc1Nc1ccc(OC(F)F)cc1 was read as CSC inhib 22, ALR inh 100*, Calb FLC -5, PP5 primary -1 and PP1 inh -6.
Cc1ccnc(SCC(=O)N2CCN(c3ccccc3)CC2)n1 was read as CSC inhib -10, ALR inh 98*, Calb FLC -6, PP5 primary 2 and PP1 inh -4.
`O=C(COc1ccccc1)NC(=S)Nc1ccc(Br)cn1` gave CSC inhib -4, ALR inh -2, Calb FLC 34, PP5 primary 1 and PP1 inh -2.
`O=C1NN(c2ccccc2)C(=O)/C1=C\c1coc2ccc(O)cc2c1=O` gave CSC inhib 30, ALR inh 99*, Calb FLC -2, PP5 primary 0 and PP1 inh 8.
O=C(O)c1cc(-c2ccco2)nc2ccc(Br)cc12 was read as CSC inhib -3, ALR inh 98*, Calb FLC 13, PP5 primary -3 and PP1 inh 6.
Screening O=C1CCc2cc(S(=O)(=O)NC(C(=O)NCc3cccnc3)c3ccccc3)ccc2N1 (centres undefined) returned PP5 primary 4 and PP1 inh -3.
CCOC(=O)c1c(C)[nH]c(C(=O)C(C)OC(=O)c2ccc(NC(=O)CC#N)cc2)c1C (centres undefined) was read as CSC inhib -3, ALR inh 99*, PP5 primary 4 and PP1 inh 1.
`COC(=O)c1cc(C)nc2c1C(=O)C(=O)C=C2N1CCOCC1` gave CSC inhib 51, ALR inh 4, Calb FLC 18, PP5 primary 7 and PP1 inh 16*.
CCOC(=O)c1nnn(-c2nonc2NC(C)=O)c1C was read as CSC inhib -2, ALR inh -11, Calb FLC -1, PP5 primary 1 and PP1 inh -4.
`CCOc1ccc2nc(N=NC3=C(O)CC(C)(C)CC3=O)sc2c1` gave CSC inhib 25, ALR inh -16, Calb FLC 89*, PP5 primary 1 and PP1 inh -2.
CCOc1ccc(/C(O)=C2/C(=O)C(=O)N(CCCN3CCOCC3)C2c2ccc(F)cc2)cc1C (centres undefined) was read as CSC inhib -2, ALR inh 1, Calb FLC 1, PP5 primary 2 and PP1 inh 4.
For CC(NC(=O)OCc1ccccc1)C(=O)Oc1cc2oc(=O)cc(-c3ccccc3)c2cc1Cl (centres undefined) the results were CSC inhib 7, ALR inh 5, Calb FLC 82*, PP5 primary 1 and PP1 inh -1.
Cc1ccc(-c2nnc(N3CCC(C)CC3)c3ccccc23)cc1C was read as CSC inhib 96*, ALR inh 0, Calb FLC 4, PP5 primary 0 and PP1 inh 10.
Cc1ccc(/C=N/NC(=O)c2ccc3c(c2)OCCO3)s1 was read as CSC inhib 92*, ALR inh -10, Calb FLC 0, PP5 primary -2 and PP1 inh -2.
For Cc1c(NC(=O)CSc2nc3ccccc3s2)c(=O)n(-c2ccccc2)n1C the results were CSC inhib 2, ALR inh 99*, Calb FLC 19, PP5 primary -1 and PP1 inh 1.
